From PubChem BioAssay AID1159580 (chemical genetic matrix, 2015)
Out of some 5,500 compounds screened, about 2,000 (36%) were called active. Roughly 18% stayed inconclusive and do not appear here. No stated cut-off is given here; in the data, active means normalized growth mostly below about 0.91 (no sharp cut-off); inconclusive means no clear call, values can overlap the other calls; inactive means mostly above about 0.92. Some of the results follow.

Experiment: chemical genetic growth profiling, strain panel (AID 1159580);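 further: tested at 20 µM; growth read once vehicle control cultures reached saturation at 30 °C; 1 = growth at the plate median or of vehicle wells; lower values mean less growth of the strain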
Conditions: growth OD

Measured: normalized growth

O=C(O)CN1C(=O)c2cccc3cccc(c23)C1=O
inactive: S. cerevisiae deletion strains, locus YJR043C, strain POL32, hits give low values 1.03 | S. cerevisiae deletion strains, locus YJR066W, strain TOR1, hits give low values 0.975 | S. cerevisiae deletion strains, locus YKL009W, strain mrt4, hits give low values 0.987 | S. cerevisiae deletion strains, locus YKL068W, hits give low values 0.991 | S. cerevisiae deletion strains, locus YKL085W, strain MDH1 (second series), hits give low values 0.978 | S. cerevisiae deletion strains, locus YKL085W, strain MDH1, hits give low values 0.978 | S. cerevisiae deletion strains, locus YKL160W, strain elf1, hits give low values 0.956 | S. cerevisiae deletion strains, locus YKL190W, strain CNB1, hits give low values 1 | S. cerevisiae deletion strains, locus YKR001C, strain vps1, hits give low values 1.01 | S. cerevisiae deletion strains, locus YKR026C, strain gcn3, hits give low values 0.996 | S. cerevisiae deletion strains, locus YKR091W, strain srl3, hits give low values 0.986 | S. cerevisiae deletion strains, locus YLL001W, strain dnm1, hits give low values 0.966 | S. cerevisiae deletion strains, locus YLL026W, hits give low values 0.996 | S. cerevisiae deletion strains, locus YLL041C, strain sdh2, hits give low values 0.983 | S. cerevisiae deletion strains, locus YLR027C, strain aat2, hits give low values 0.996 | S. cerevisiae deletion strains, locus YLR039C, strain RIC1, hits give low values 1 | S. cerevisiae deletion strains, locus YLR058C, strain SHM2, hits give low values 1 | S. cerevisiae deletion strains, locus YLR102C, strain apc9, hits give low values 0.986 | S. cerevisiae deletion strains, locus YLR113W, strain HOG1, hits give low values 0.935 | S. cerevisiae deletion strains, locus YLR221C, strain rsa3, hits give low values 0.977 | S. cerevisiae deletion strains, locus YLR258W, strain gsy2, hits give low values 0.988 | S. cerevisiae deletion strains, locus YLR262C, strain YPT6 (second series), hits give low values 0.947 | S. cerevisiae deletion strains, locus YLR262C, strain YPT6, hits give low values 0.985 | S. cerevisiae deletion strains, locus YLR268W, strain sec22, hits give low values 0.983 | S. cerevisiae deletion strains, locus YLR320W, strain mms22, hits give low values 0.944 | S. cerevisiae deletion strains, locus YLR330W, strain CHS5, hits give low values 0.989 | S. cerevisiae deletion strains, locus YLR342W, strain FKS1 (second series), hits give low values 1.02 | S. cerevisiae deletion strains, locus YLR342W, strain FKS1, hits give low values 0.978 | S. cerevisiae deletion strains, locus YLR357W, strain rsc2, hits give low values 0.965 | S. cerevisiae deletion strains, locus YLR370C, strain arc18, hits give low values 0.973 | S. cerevisiae deletion strains, locus YLR371W, strain rom2, hits give low values 0.989 | S. cerevisiae deletion strains, locus YLR384C, strain iki3, hits give low values 0.973 | S. cerevisiae deletion strains, locus YLR418C, strain cdc73, hits give low values 0.988 | S. cerevisiae deletion strains, locus YML016C, strain PPZ1, hits give low values 1 | S. cerevisiae deletion strains, locus YML032C, strain rad52, hits give low values 1 | S. cerevisiae deletion strains, locus YML120C, strain ndi1, hits give low values 0.958 | S. cerevisiae deletion strains, locus YML124C, strain tub3, hits give low values 0.999 | S. cerevisiae deletion strains, locus YMR058W, strain fet3, hits give low values 0.98 | S. cerevisiae deletion strains, locus YMR078C, strain ctf18, hits give low values 0.982 | S. cerevisiae deletion strains, locus YMR125W, strain sto1, hits give low values 0.979 | S. cerevisiae deletion strains, locus YMR129W, hits give low values 0.996 | S. cerevisiae deletion strains, locus YMR205C, strain PFK2, hits give low values 0.954 | S. cerevisiae deletion strains, locus YMR223W, strain ubp8, hits give low values 0.977 | S. cerevisiae deletion strains, locus YMR231W, strain pep5, hits give low values 0.992 | S. cerevisiae deletion strains, locus YMR307W, strain GAS1, hits give low values 1.01 | S. cerevisiae deletion strains, locus YNL067W, strain RPL9B, hits give low values 1.05 | S. cerevisiae deletion strains, locus YNL071W, strain lat1, hits give low values 0.933 | S. cerevisiae deletion strains, locus YNL153C, strain GIM3, hits give low values 1.08 | S. cerevisiae deletion strains, locus YNL183C, strain NPR1, hits give low values 0.953 | S. cerevisiae deletion strains, locus YNL209W, strain ssb2, hits give low values 0.986 | S. cerevisiae deletion strains, locus YNL233W, strain BNI4, hits give low values 1.03 | S. cerevisiae deletion strains, locus YNL248C, strain rpa49, hits give low values 0.969 | S. cerevisiae deletion strains, locus YNL250W, strain rad50, hits give low values 0.941 | S. cerevisiae deletion strains, locus YNL271C, strain bni1, hits give low values 0.998 | S. cerevisiae deletion strains, locus YNL298W, strain CLA4, hits give low values 0.984 | S. cerevisiae deletion strains, locus YNL307C, strain MCK1, hits give low values 0.994 | S. cerevisiae deletion strains, locus YNL322C, strain KRE1 (second series), hits give low values 0.987 | S. cerevisiae deletion strains, locus YNR049C, strain mso1, hits give low values 0.981 | S. cerevisiae deletion strains, locus YNR052C, strain pop2, hits give low values 0.969 | S. cerevisiae deletion strains, locus YOL006C, strain TOP1, hits give low values 1.08 | S. cerevisiae deletion strains, locus YOL012C, strain htz1 0.878 | S. cerevisiae deletion strains, locus YOL147C, strain pex11, hits give low values 0.988 | S. cerevisiae deletion strains, locus YOR001W, strain rrp6, hits give low values 0.974 | S. cerevisiae deletion strains, locus YOR061W, strain CKA2, hits give low values 1.01 | S. cerevisiae deletion strains, locus YOR069W, strain VPS5, hits give low values 0.998 | S. cerevisiae deletion strains, locus YOR070C, strain gyp1, hits give low values 0.99 | S. cerevisiae deletion strains, locus YOR080W, strain dia2, hits give low values 0.989 | S. cerevisiae deletion strains, locus YOR083W, strain WHI5, hits give low values 0.967 | S. cerevisiae deletion strains, locus YOR106W, strain vam3, hits give low values 0.955 | S. cerevisiae deletion strains, locus YOR136W, strain idh2, hits give low values 0.991 | S. cerevisiae deletion strains, locus YOR144C, strain elg1, hits give low values 0.987 | S. cerevisiae deletion strains, locus YOR184W, strain ser1, hits give low values 1.02 | S. cerevisiae deletion strains, locus YOR231W, strain MKK1, hits give low values 0.977 | S. cerevisiae deletion strains, locus YOR265W, strain rbl2, hits give low values 0.985 | S. cerevisiae deletion strains, locus YOR270C, strain vph1, hits give low values 0.876 | S. cerevisiae deletion strains, locus YOR290C, strain snf2, hits give low values 0.943 | S. cerevisiae deletion strains, locus YOR316C, strain cot1, hits give low values 0.992 | S. cerevisiae deletion strains, locus YPL051W, strain arl3, hits give low values 0.97 | S. cerevisiae deletion strains, locus YPL078C, strain atp4, hits give low values 0.976 | S. cerevisiae deletion strains, locus YPL106C, strain sse1, hits give low values 0.954 | S. cerevisiae deletion strains, locus YPL240C, strain hsp82, hits give low values 0.98 | S. cerevisiae deletion strains, locus YPL256C, strain CLN2, hits give low values 0.961 | S. cerevisiae deletion strains, locus YPR119W, strain clb2, hits give low values 0.987 | S. cerevisiae deletion strains, locus YPR141C, strain kar3, hits give low values 0.994 | S. cerevisiae deletion strains, locus YPR163C, strain tif3, hits give low values 0.99 | S. cerevisiae deletion strains, locus YPR167C, strain met16, hits give low values 0.986 | S. cerevisiae deletion strains, strain wtn01, hits give low values 0.976 | S. cerevisiae strains, strain wild type, hits give low values 1
